PubChem BioAssay
Values without a mark were called inactive. For some assays here: Results with a measured potency or affinity are listed apart. The source made the active and inactive calls. Unless noted, the rule behind the calls is not given here.

Assays:
[1] = antimalarial activity against Dd2 strain (AID 2302;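 active = growth inhibition above 50% at the single 2 µM test dose, taken to imply half-maximal potency below 2 µM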;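 note: 0% = DMSO untreated growth and 100% = chloroquine plus artemisinin killed control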); details: P. falciparum Dd2 in RBCs, LDH growth readout, 72 h; at 2 µM; stronger effect = higher value
[2] = HepG2 cytotoxicity, primary screen, cytotoxicity control for P. falciparum antimalarial project, cell-based, ATP luminescence (AID 2303;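 active = inhibition above 50%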;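 note: 0% = DMSO wells and 100% = digitonin-killed cells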); details: HepG2 viability, 24-48 h, at 10 µM, stronger effect = higher value
[3] = biological target: L-lactate dehydrogenase (Plasmodium falciparum (isolate CDC / Honduras)) (UniProt Q27743); assay: PfLDH activity inhibition – cell lysate, 3D7 strain, counter-screen for P. falciparum growth inhibition project (AID 2304);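 note: 0% = vehicle and 100% = reference inhibitor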; details: P. falciparum 3D7 crude extract, LDH APAD/NBT absorbance; at 2 µM; stronger effect = higher value
[4] = inhibition of 3D7 malaria parasite growth – strain 3D7 (AID 2306);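 note: 0% = DMSO wells and 100% = chloroquine plus artemisinin control wells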; details: P. falciparum 3D7 erythrocytic growth, LDH absorbance, 72 h; at 2 µM; stronger effect = higher value
[5] = biological target: Plasmodium falciparum protein kinase 6 (PK6, PF3D7_1337100) (UniProt Q8IDW1); assay: PfPK6 kinase inhibitors, biochemical, TCAMS library (AID 1159586); details: recombinant PfPK6, Kinase-Glo ATP depletion luminescence
[6] = biological target: Protein kinase 7 (PK7), Plasmodium falciparum 3D7 (PF3D7_0213400) (UniProt Q7YTF7); assay: inhibition of Plasmodium PK7 catalytic activity – biochemical, TCAMS antimalarial set, Kinase-Glo luminescence (AID 1159587); details: recombinant PfPK7, Kinase-Glo ATP depletion luminescence
[7] = biological target: Calcium-dependent protein kinase 4 (Plasmodium falciparum (isolate 3D7)) (UniProt Q8IBS5); assay: PfCDPK4 kinase inhibitors, biochemical, TCAMS library (AID 1159588; cut-off not given, nearly all actives have IC50 up to about 0.91 µM); details: recombinant PfCDPK4, Kinase-Glo ATP depletion luminescence
Calcium-dependent protein kinase 4 (Plasmodium falciparum (isolate 3D7)), sequence (Q8IBS5 whole entry, looked up): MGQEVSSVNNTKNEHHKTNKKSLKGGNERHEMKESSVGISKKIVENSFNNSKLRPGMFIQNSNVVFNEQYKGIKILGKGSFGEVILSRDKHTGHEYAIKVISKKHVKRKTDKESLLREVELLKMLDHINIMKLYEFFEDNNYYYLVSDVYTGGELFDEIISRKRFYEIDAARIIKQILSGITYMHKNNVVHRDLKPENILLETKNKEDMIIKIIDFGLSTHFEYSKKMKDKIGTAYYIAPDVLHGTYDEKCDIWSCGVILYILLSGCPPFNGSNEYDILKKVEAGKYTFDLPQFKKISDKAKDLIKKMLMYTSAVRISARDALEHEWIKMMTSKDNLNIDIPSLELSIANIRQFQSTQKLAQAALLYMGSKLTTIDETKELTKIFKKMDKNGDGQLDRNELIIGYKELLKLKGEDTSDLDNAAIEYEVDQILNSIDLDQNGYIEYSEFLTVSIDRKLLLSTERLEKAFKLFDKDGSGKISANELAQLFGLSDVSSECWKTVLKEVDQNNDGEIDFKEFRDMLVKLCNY

Protein kinase 7 (PK7), Plasmodium falciparum 3D7 (PF3D7_0213400), sequence (Q7YTF7 1-343): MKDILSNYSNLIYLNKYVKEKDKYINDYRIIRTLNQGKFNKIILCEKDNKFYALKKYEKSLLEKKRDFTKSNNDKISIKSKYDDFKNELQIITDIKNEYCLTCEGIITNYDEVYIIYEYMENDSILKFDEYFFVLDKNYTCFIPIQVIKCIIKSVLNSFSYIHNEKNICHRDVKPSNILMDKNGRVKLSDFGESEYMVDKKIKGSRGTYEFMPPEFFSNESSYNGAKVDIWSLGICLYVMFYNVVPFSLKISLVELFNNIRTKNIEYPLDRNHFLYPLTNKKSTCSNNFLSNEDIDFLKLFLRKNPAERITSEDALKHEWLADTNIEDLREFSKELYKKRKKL
Plasmodium falciparum protein kinase 6 (PK6, PF3D7_1337100), sequence (Q8IDW1 1-305): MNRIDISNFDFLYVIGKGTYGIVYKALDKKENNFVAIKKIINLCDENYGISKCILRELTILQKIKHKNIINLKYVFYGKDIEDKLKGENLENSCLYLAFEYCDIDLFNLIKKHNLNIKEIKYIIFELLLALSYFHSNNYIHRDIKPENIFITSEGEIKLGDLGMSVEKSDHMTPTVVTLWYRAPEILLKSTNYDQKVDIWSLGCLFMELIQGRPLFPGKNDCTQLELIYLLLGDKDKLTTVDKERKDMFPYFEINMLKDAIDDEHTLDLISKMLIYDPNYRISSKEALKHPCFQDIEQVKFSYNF
L-lactate dehydrogenase (Plasmodium falciparum (isolate CDC / Honduras)), sequence (Q27743 whole entry, looked up): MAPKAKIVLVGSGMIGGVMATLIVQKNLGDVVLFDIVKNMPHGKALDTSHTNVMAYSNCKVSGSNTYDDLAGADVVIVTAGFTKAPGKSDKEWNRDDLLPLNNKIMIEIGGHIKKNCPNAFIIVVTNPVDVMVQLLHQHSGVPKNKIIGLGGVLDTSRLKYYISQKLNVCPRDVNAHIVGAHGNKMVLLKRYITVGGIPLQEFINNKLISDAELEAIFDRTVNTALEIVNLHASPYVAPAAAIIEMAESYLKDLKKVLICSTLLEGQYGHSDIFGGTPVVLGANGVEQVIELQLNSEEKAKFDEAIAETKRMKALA

| SMILES | growth inhibition [1] | inhibition [2] | inhibition [3] [%] | growth inhibition [4] | outcome [5] | outcome [6] | outcome [7] |
| --- | --- | --- | --- | --- | --- | --- | --- |
| O=C(NCCN1CCCC1)c1cccc(Nc2nccc(Nc3ccc(Oc4ccccc4)cc3)n2)c1 | 18% | 33% | -3 | 100% (active) | inactive | inactive | inactive |
| COCCNCc1cccc(-c2ccc3c(Nc4ccc(Oc5ccccc5)cc4)ccnc3c2)c1 | 99% (active) | 25% | 2 | 101% (active) | inactive | inactive | inactive |
| Fc1cc(Cl)ccc1Nc1ccnc2cc(-c3ccc(CNCCN4CCOCC4)o3)ccc12 | 100% (active) | 13% | -2 | 101% (active) | inactive | inactive | inactive |
| CN(C)CCNCc1ccc(-c2ccc3c(Nc4ccc(Cl)cc4F)ccnc3c2)o1 | 100% (active) | 14% | -4 | 99% (active) | inactive | inactive | inactive |
| CC(C)(CNCc1ccc(C(F)(F)F)cc1)c1nc(-c2ccc(Cl)c(O)c2)c(-c2ccnc(N)n2)[nH]1 | 37% | 32% | -2 | 101% (active) | inactive | inactive | inactive |
| CC(C)(CNC(=O)C1CCN(CCOc2ccc(F)c(F)c2)CC1)c1nc(-c2ccc(Cl)c(O)c2)c(-c2ccncc2)[nH]1 | 19% | 41% | -1 | 101% (active) | inactive | inactive | inactive |
| O=C(NC1CC1)c1ccc(Nc2nccc(-c3c(-c4cccc(NC(=O)c5c(F)cccc5F)c4)nn4ccccc34)n2)cc1 | 96% (active) | 84% (active) | -1 | 94% (active) | inactive | inactive | inactive |
| CN1CCN(CCCNCc2ccc(Nc3nccc(Nc4ccc(Oc5ccccc5)cc4)n3)cc2)CC1 | 9% | 17% | 0 | 100% (active) | inactive | inactive | inactive |
| CC(C)(NCc1ncc[nH]1)c1nc(-c2ccc(Cl)c(O)c2)c(-c2ccncc2)[nH]1 | 97% (active) | 42% | 3 | 95% (active) | inactive | inactive | inactive |
| CN(C)CCNCc1cccc(-c2ccc3c(Nc4ccc(Oc5ccccn5)cc4)ccnc3c2)c1 | 100% (active) | 27% | 2 | 99% (active) | inactive | inactive | inactive |
| Oc1cccc(-c2cnc3ccc(NCc4ccc(F)cc4)nn23)c1 | 66% (active) | -5% | 2 | 91% (active) | inactive | inactive | inactive |
| Cc1nc(-c2cccc(Nc3ccnc4cc(-c5nccs5)ccc34)c2)no1 | 90% (active) | 37% | -2 | 99% (active) | inactive | inactive | inactive |
| CC(C)(CNCc1ccc(OC(F)(F)F)cc1)c1nc(-c2ccc(Cl)c(O)c2)c(-c2ccncc2)[nH]1 | 99% (active) | 38% | -2 | 102% (active) | inactive | inactive | inactive |
| CNCC(C)(C)c1nc(-c2ccc(Cl)c(O)c2)c(-c2ccncc2)[nH]1 | 96% (active) | 46% | -2 | 98% (active) | inactive | inactive | inactive |
| CS(=O)(=O)c1cccc(-c2cnc3[nH]cc(-c4cccc(CCN)c4)c3c2)c1 | 74% (active) | -12% | -5 | 99% (active) | inactive | inactive | inactive |
| NC(=O)c1ccccc1Nc1nc(Nc2ccn[nH]2)ncc1Cl | 93% (active) | 67% (active) | -4 | 96% (active) | inactive | inactive | inactive |
| CN1CCN(Cc2ccc(-c3ccc4c(Nc5ccc(Cl)cc5F)ccnc4c3)o2)CC1 | 100% (active) | 47% | -3 | 102% (active) | inactive | inactive | inactive |
| COc1ccc(CNCC(C)(C)c2nc(-c3ccc(Cl)c(O)c3)c(-c3ccncc3)[nH]2)cc1 | 99% (active) | 76% (active) | 1 | 101% (active) | inactive | inactive | inactive |
| O=c1[nH]ccc2nc(N[C@@H]3CCNC3)nc(Nc3ccc4c(c3)S(=O)(=O)CC4)c12 | 99% (active) | -4% | -2 | 100% (active) | inactive | inactive | inactive |
| CC(C)(CNCc1ccc(F)c(F)c1)c1nc(-c2ccc(Cl)c(O)c2)c(-c2ccnc(N)n2)[nH]1 | 79% (active) | 41% | -4 | 99% (active) | inactive | inactive | inactive |
| CN1CCN(Cc2cccc(-c3ccc4c(Nc5cc(O)c(Cl)cc5F)ccnc4c3)c2)CC1 | 100% (active) | -1% | 4 | 102% (active) | inactive | inactive | inactive |

| SMILES | growth inhibition [1] | inhibition [2] | inhibition [3] [%] | growth inhibition [4] | outcome [5] | outcome [6] | outcome [7] |
| --- | --- | --- | --- | --- | --- | --- | --- |
| CN(C)Cc1ccc(-c2ccc3c(Nc4ccc(Oc5ccccn5)cc4)ccnc3c2)o1 | 100% (active) | 18% | 1 | 101% (active) | inactive | inactive | inactive |
| O=C(NCCN1CCCCC1)c1ccc(Nc2nccc(Nc3ccc(Oc4ccccc4)cc3)n2)cc1 | 91% (active) | 58% (active) | -2 | 101% (active) | inactive | inactive | inactive |
| COc1ccc(Nc2ncc3c(-c4cccc(NC(=O)Cc5cccc(O)c5)c4)c[nH]c3n2)cc1OC | 96% (active) | 44% | -6 | 101% (active) | inactive | inactive | inactive |
| O=C(NCCN1CCC(c2ccncc2)CC1)c1ccc(Nc2nccc(Nc3ccc(Oc4ccccc4)cc3)n2)cc1 | 90% (active) | 17% | 1 | 102% (active) | inactive | inactive | inactive |
| CC(C)(CNCc1ccc(Cl)c(Cl)c1)c1nc(-c2ccc(Cl)c(O)c2)c(-c2ccncc2)[nH]1 | 97% (active) | 43% | -3 | 101% (active) | inactive | inactive | inactive |
| Nc1ncc(-c2cn[nH]c2)cc1-c1nc2ccc(F)cc2[nH]1 | 53% (active) | 38% | -3 | 101% (active) | inactive | inactive | inactive |
| Clc1ccc(-c2cnc3ccc(NCCc4cccnc4)nn23)cc1 | 32% | 34% | -4 | 97% (active) | inactive | inactive | inactive |
| CC(C)(CN)c1nc(-c2ccc(Cl)c(O)c2)c(-c2ccnc(N)n2)[nH]1 | 95% (active) | 34% | -5 | 95% (active) | inactive | inactive | inactive |
| O=C(NCCN1CCC(c2ccncc2)CC1)c1cccc(Nc2nccc(Nc3ccc(Oc4ccccc4)cc3)n2)c1 | 91% (active) | 60% (active) | -3 | 101% (active) | inactive | inactive | inactive |
| CCn1c(-c2nonc2N)nc2c(-c3cccc(NC(=O)Nc4ccc(Cl)cc4)c3)ncc(OCCCN)c21 | 72% (active) | 26% | -1 | 96% (active) | inactive | inactive | inactive |
| CN(C)CCN(C)Cc1ccc(-c2ccc3c(Nc4ccc(Oc5ccccc5)cc4)ccnc3c2)o1 | 100% (active) | 5% | -4 | 100% (active) | inactive | inactive | inactive |
| O=C(NCCCN1CCCCC1)c1cccc(Nc2nccc(Nc3ccc(Oc4ccccc4)cc3)n2)c1 | 12% | 47% | 2 | 96% (active) | inactive | inactive | inactive |
| O=C(NCCN1CCCCC1)c1cccc(Nc2nccc(Nc3ccc(Oc4ccccc4)cc3)n2)c1 | 86% (active) | 50% (active) | -2 | 99% (active) | inactive | inactive | inactive |
| Cc1ccc(Nc2nccc(N(C)c3ccc4c(c3)nc(NC(=O)Cc3ccc(Cl)c(Cl)c3)n4C)n2)cc1S(N)(=O)=O | 60% (active) | 71% (active) | 0 | 94% (active) | inactive | inactive | inactive |
| Cc1cccc(Nc2nc(N[C@@H]3CCCNC3)nc3cc[nH]c(=O)c23)c1 | 98% (active) | 55% (active) | 1 | 99% (active) | inactive | inactive |  |
| CCn1c(-c2nonc2N)nc2c(-c3cccc(NC(=O)Nc4cccc(C(F)(F)F)c4)c3)ncc(OCCCN)c21 | 70% (active) | 21% | 2 | 95% (active) | inactive | inactive |  |
| Oc1cc(-c2nc(C3(CNCc4ccc(Cl)cc4)CCCCC3)[nH]c2-c2ccncc2)ccc1Cl | 99% (active) | 35% | 2 | 100% (active) | inactive | inactive | inactive |
| CN(C(=O)c1cc2c(-c3cncnc3)cccc2[nH]1)c1ccccc1 | 99% (active) | 1% | 0 | 92% (active) | inactive | inactive | inactive |
| CCn1c(-c2nonc2N)nc2c(-c3cccc(NC(=O)Nc4ccc(C#N)cc4)c3)ncc(OCCCN)c21 | 80% (active) | 1% | 0 | 85% (active) | inactive | inactive |  |
| CN(C)CCNCc1ccc(-c2ccc3c(Nc4ccc(Oc5ccccc5)cc4)ccnc3c2)o1 | 99% (active) | 19% | 2 | 100% (active) | inactive | inactive | inactive |
